Screen size: about 290,000 compounds; about 3,000 (1%) were called active. The sample as a whole holds a higher share of actives than the screen did. Values without a mark were called inactive. Rule as the data show it: active = inhibition mostly above about 36% (no sharp cut-off); inactive = mostly below about 34%.
Assay: inhibition of NOD1-driven NF-kB reporter – cell-based, luminescence, uHTS, primary screen (AID 1578);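 also: HEK-293T reporter cells stimulated with the NOD1 agonist gamma-tri-DAP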
Conditions: NOD1-driven NF-kB luciferase reporter cells, at 4 µM, hits give high values

Compound | inhibition
O=C(CSCc1ccccc1)Nc1ccc(F)c(F)c1 | -34.3%
COc1ccc(C(CC(=O)c2ccccc2)CC(=O)c2ccccc2)cc1OC | -7.4%
CC(=O)Nc1cccc(Cn2cccn2)c1 | 11.3%
CCOc1ccc(N/C(N)=N/c2nc(C)cc(C)n2)cc1 | -34.6%
CC1=C(C(=O)OCc2ccccc2)C(c2ccc(Cl)cc2)NC(=O)N1C (centres undefined) | -1.2%
O=C1CCN(CCCc2ccccc2)CCN1[C@H](CO)Cc1ccccc1 | -31.4%
Cc1ccc(S(=O)(=O)N2CCCCC2C(=O)N(C)c2ccccc2)cc1 (centres undefined) | -15.4%
COc1ccc(O)c(-c2[nH]ncc2C(=O)c2cccc(C)c2)c1 | -6.8%
S=C(N/N=C/c1ccc(Cl)cc1)N1CCOCC1 | 63.9% (active)
COc1ccc(Cn2c(/C=C/c3ccccc3)nc3ccccc32)cc1 | -65.7%
COc1ccc(C(=O)NCCN2CCOCC2)c(OC)c1OC | 4.8%
CCOC(=O)c1c(NC(=O)CSc2nnc(C)c(=O)[nH]2)sc(C)c1-c1ccc(C)cc1 | 43.1% (active)
Cc1ccc(C)c(C(=O)CN2C(=O)CCC2=O)c1 | -14.2%
COCCn1c(SCC(=O)Nc2cccc(C(=O)OC)c2)nc2ccccc2c1=O | 2.6%
Cn1c(/C=C/c2ccccc2)nc2ccccc21 | 48.9% (active)
COc1ccc(-c2oc(NC(=O)c3ccc(C)cc3)c(C#N)c2-c2ccc(OC)cc2)cc1 | -18.9%
COc1ccc(N(CC(=O)Nc2ccc3c(c2)OCCO3)S(C)(=O)=O)c(OC)c1 | -7.6%
N#Cc1ccc(N2CCCC2C(=O)O)c([N+](=O)[O-])c1 (centres undefined) | 6.2%
Oc1c(Br)cc(/C=N/n2c(-c3ccccc3)n[nH]c2=S)c(O)c1Br | 28.5%
O=C(NCCc1ccccc1)c1ccc(CS(=O)Cc2cccc(Cl)c2)o1 (centres undefined) | -20.6%
COc1cc(SC)ccc1C(=O)Nc1nc(C)cc(C)n1 | -19.1%
Cc1ccc(S(=O)(=O)c2nc(S(C)(=O)=O)sc2N2CCCCC2C)cc1 (centres undefined) | 55.1% (active)
CN(Cc1ccccc1)c1nc(N)c([N+](=O)[O-])c(Nc2cccc(F)c2)n1 | -10.7%
COCCCNC(=O)c1ccc2c(c1)OCO2 | -16.8%
CC1Sc2ccc(S(=O)(=O)N3CCC(C(=O)Nc4cccc(Cl)c4)CC3)cc2NC1=O (centres undefined) | 7.5%

Compound | inhibition
Cc1ccc(C(=O)NC(=S)N2CCN(c3ccccc3F)CC2)cc1 | 19.9%
COc1ccc2c(=O)c(Oc3ccc(C(=O)O)cc3)c(C(F)(F)F)oc2c1 | 47.7% (active)
CC(=O)Nc1cc2nn(-c3ccccc3)nc2cc1Cl | -27.6%
O=C(CCNS(=O)(=O)c1c(Cl)cccc1Cl)OCC(=O)c1ccccc1 | 10.5%
Nc1c(Cl)ncnc1N/N=C/c1ccc2ccccc2n1 | 109% (active)
O=C(O)c1ccc(-c2nc3scc(-c4ccccc4)c3c(=O)[nH]2)cc1 | -3.4%
CCOC(=O)c1ccc(N/N=C/c2cc(Br)cc([N+](=O)[O-])c2O)cc1 | 97.2% (active)
CCc1ccc(NC(=O)c2cc(CC(C)C)on2)cc1 | -39.3%
c1ccc2c(c1)N1CCCN=C1N2CCN1CCCCC1 | -32.5%
Cc1ccc(S(=O)(=O)c2nnn3c2nc(N2CCCCC2)c2ccccc23)cc1 | -42.5%
O=C(Nc1cccc([N+](=O)[O-])c1)C12CC3CC(C1)CC(n1cnc([N+](=O)[O-])n1)(C3)C2 | 92.1% (active)
Cc1ccc(NC(=O)CCOc2ccccc2)cc1 | -12.7%
CC(=O)Nc1ccc(NC(C)=C(C#N)C#N)cc1 | -12.5%
O=C(O)c1ccc2c(=O)n3c(nc2c1)/C(=C/c1ccc(F)cc1)CC3 | 33.3% (active)
Cc1ccc(C(=O)N/N=C(/CC(=O)c2cccs2)C(F)(F)F)cc1 | 70% (active)
COC(=O)c1cn(NC(=O)c2ccccc2[N+](=O)[O-])c(=O)c2ccccc12 | -27.3%
Cc1[nH]nc2c1C(c1ccsc1)C(C#N)=C(N)O2 (centres undefined) | -7.7%
CCCCN(C)Cc1cc(=O)oc2ccc3ccccc3c12 | -5.4%
CCOC(=O)C1=C(c2ccccc2)N=C2SCC(=O)N2C1c1ccc(OCC)c(OCC)c1 (centres undefined) | -4%
Cc1ccc(C)c(Sc2ccc(NC(=O)CCl)cc2)c1 | 19.3%
Cc1ccc(/C=[N+](/[O-])C2SC(=S)N(C)C2(C)C)cc1 (centres undefined) | -10.5%
C/C(CS(=O)(=O)c1ccccc1)=N\O | -22.4%
Nc1ccccc1Nc1cc(-c2ccccc2)nn1-c1ccccc1 | -20.6%
CCOc1ccc(NC(=O)C2CCN(S(=O)(=O)c3ccc4c(c3)CC(C)N4C(C)=O)CC2)cc1 (centres undefined) | -19.4%
Cc1cc2c3c(c1)C(C)(c1ccccc1)CC(C)(C)N3C(=O)C21C(C#N)=C(N)OC2=C1C(=O)CC(C)(C)C2 (centres undefined) | 77.1% (active)

Compound | inhibition
CN(C)c1cccc(C(=O)NNC(=S)NC2CCCC2)c1 | -23.1%
COc1cccc(C(=O)Nc2ccc3c(c2)CCCN3C(=O)c2cccs2)c1OC | 56.1% (active)
Cc1ccccc1-c1nc(CS(=O)CC(=O)NC(C)CCc2ccccc2)c(C)o1 (centres undefined) | 19.2%
COC(=O)Cc1c(C)c2ccc(OC3CCCCC3=O)c(C)c2oc1=O (centres undefined) | -8.8%
O=C(CSc1nc2ccccc2s1)c1ccc(O)cc1O | 0.6%
Cc1cccc(-n2c(C)cc(C(=O)NC3CCCCC3)c2C)c1 | -17.7%
CC(C)CC(=O)NC(C)C(c1cccs1)N1CCOCC1 (centres undefined) | -10.9%
Cc1ccc2ccc3ccc(C)nc3c2n1 | 44.3% (active)
Cc1ccc(NC(=O)c2ccccc2N(C)S(=O)(=O)c2ccccc2)c(C)c1 | -8.8%
CCSc1nsc(NC(=O)Nc2cccc(OC)c2)n1 | 52.2%
O=C(NCc1ccc2c(c1)OCO2)c1cc2ccccc2oc1=O | 11.3%
CC(=O)c1c(O)c2ccccc2n(C(C)C)c1=O | 12%
N#CC(Cc1cccc(CC(C#N)(c2ccccc2)c2ccccc2)c1)(c1ccccc1)c1ccccc1 | 4.8%
O=C(Nc1cc(Sc2ccccn2)cc([N+](=O)[O-])c1)c1ccc(Cl)cc1 | 74.1% (active)
COc1ccc(-c2nc(C)ncc2-c2ccc(Cl)cc2)c(O)c1 | 5.6%
Cc1ccc2c(c1)C1CN(C)CCC1N2C(=S)NC(=O)c1ccc(Br)cc1 (centres undefined) | 61.2% (active)
Cn1c(N2CCCC2)nc2c1c(=O)n(Cc1ccc(Cl)cc1)c(=O)n2C | -9.4%
CCN1C=C(Cc2ccccc2C)C2=C(C1)C(c1ccccc1C)C(C#N)=C(N)O2 (centres undefined) | 71.8% (active)
Cc1n[nH]c(C)c1CCNCc1ccc(OCC(O)CN2CCCCC2)cc1 (centres undefined) | -21.7%
CCOc1ccc(S(=O)(=O)NCCSCc2ccco2)cc1 | 3.8%
O=C(O)COc1ccccc1C(Nc1cccnc1)c1cc(Cl)c2cccnc2c1O (centres undefined) | -3.2%
O=C(NCc1cccnc1)c1ccc(-c2ccc(Cl)cc2)o1 | -19.4%
COc1cccc2cc(C(=O)NCc3ccc(Cl)cc3)c(=N)oc12 | 85.8% (active)
O=C(NCC1CCCO1)c1ccc(Oc2ccc([N+](=O)[O-])cc2)cc1 (centres undefined) | 42.4% (active)
N#Cc1nc(COc2ccc(Cl)cc2Cl)oc1N1CCN(c2ccccc2)CC1 | 21.8%

Compound | inhibition
c1ccc(-c2cccc(-c3ccccn3)n2)nc1 | 90.2% (active)
Cc1ccc(/C=C2/SC(=S)N(CCC(=O)N3CCN(c4ccccc4)CC3)C2=O)cc1 | 5.7%
COc1ccc(/C=C(\C#N)C(=O)NC(C)c2ccccc2)cc1O (centres undefined) | -1.1%
O=Nc1c(O)n(Cc2ccccc2)c2ccccc12 | 9.5%
Cc1ccc2[nH]c3c(=O)n(Cc4ccco4)cnc3c2c1 | 1.2%
CN(C)S(=O)(=O)Oc1ccc(C(=O)Nc2cccc(Cl)c2)cc1 | -35.9%
C/C(=N\N=C(N)N)c1cc(Cl)ccc1Cl | -23.9%
Cc1ccc2nc3sc(C(=O)Nc4ccc(N5CCOCC5)cc4)c(N)c3cc2c1 | -21.9%
CCCCS(=O)(=O)/C=C\C1C2C=CC(C2)C1S(=O)(=O)CCCC (centres undefined) | 6.2%
COc1cccc(C(=O)NCCNC(=O)c2ccc(C)nc2)c1 | -6.6%
CCOCCCNc1ncnc2c1[nH]c1ccccc12 | 19.9%
O=C(N1CCN(c2ccccn2)CC1)C(Cl)(Cl)Cl | 32.8%
O=C(CSc1ccccc1)NC1=NCCS1 | -5.2%
COc1cccc(C(=O)N/N=C/C(Br)=C/c2ccccc2)c1 | 63.6% (active)
Cc1cc(C)c(S(=O)(=O)NCc2cccnc2)cc1C | 9.3%
CCO[C@H]1OC(C(=O)O)=C[C@@H](c2ccc3c(c2)OCO3)[C@@H]1CCCO | -10.4%
CCOC(=O)c1c(C)nc2sc(C(N)=O)c(N)c2c1-c1ccccc1 | 31%
Cc1ccc(S(=O)(=O)NCCC(=O)O)cc1 | -3.1%
CC(C)(C)c1ccc(C(=O)n2cnc3ccccc32)cc1 | -13.4%
CC(=O)c1ccc(N2CCN(S(=O)(=O)c3ccc4c5c3CC(=O)N5CC(C)S4)CC2)cc1 (centres undefined) | -20.1%
COc1ccc(/C=N\NC(=O)c2ccccc2)cc1COc1ccc(F)cc1 | 39.2%
C=CCN=C1NN=C(c2ccc3c(c2)OCCO3)CS1 | 67.8% (active)
O=C(Cn1c(=O)oc2cc(S(=O)(=O)N3CCCC3)ccc21)Nc1ccc(C(F)(F)F)cc1 | 8.8%
Cc1ccc(C(=O)OCC(=O)c2c(N)n(C)c(=O)n(C)c2=O)cc1S(=O)(=O)N1CCCCC1 | -7.4%

From PubChem BioAssay AID1578 (Sanford-Burnham Center for Chemical Genomics, 2009)
